Pf growth 96h – P. falciparum growth inhibition at 96 hour, primary screen for plastid delayed-death inhibitors; P. falciparum luciferase reporter growth, 96 h; Potency, µM (highest dose often 28.7 µM), most hits filed as inhibitors; 320,000 compounds, 6.9% hits; AID 504834
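96 h incubation, 37 C, 5% CO2, of luciferase-reporter P. falciparum-infected RBCs (2% hematocrit, 0.05% parasitemia final) with test compounds; endpoint luminescence.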
AMA1-RON2 inh – inhibitors of Plasmodium falciparum AMA1-RON2 interaction; AlphaScreen AMA1-biotinylated RON2 peptide binding; Potency, µM (titrated, usually from 58.2 µM), usual class: inhibitors; 360,000 compounds, 0.2% hits; also: nearly all actives have a fitted effect of over 45% in size
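AMA1 (3D7) with his tag at 25 nM final met compounds first, then biotinylated RON2 peptide at 25 nM; detection used donor plus acceptor beads, 10 µg/mL apiece, read by AlphaScreen after 30 min at room temperature.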
HCV inh – inhibitors of hepatitis C virus infection | Huh7.5.1 HCVcc-Cre infection, luciferase reporter, 44 h | Potency, µM (series often up to 41.8 µM), hits mostly inhibitors | 340,000 compounds, 3.4% hits | AID 651820
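Cells (1,000/well) were plated 4 h before compound, then infected with HCVcc-Cre virus (~0.5 moi). After 44 h further culture, infection was read as luciferase luminescence following a 15 min substrate incubation at room temperature.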
Pf growth 48h – P. falciparum growth inhibition at 48 hours (one generation) | P. falciparum luciferase growth in erythrocytes, 48 h | 310,000 compounds, 5.9% hits | Potency, µM (doses to about 28.7 µM), most hits filed as inhibitors
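Luminescence readout; reporter = integrated firefly luciferase in P. falciparum. RBC culture at 2% hematocrit, 0.1% parasitemia final, 37 C/5% CO2; decreased signal taken as growth inhibition.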
AmpC inh detg – blocks E. coli AmpC beta-lactamase in detergent assay. P00811. AmpC hydrolysis of nitrocefin, absorbance 480 nm, 0.01% Triton. Potency, µM (series often up to 114 µM), actives largely listed as inhibitors. 370,000 compounds, 0.041% hits; also: nearly all actives have a fitted effect of over 25% in size
Target sequence (P00811 whole entry, looked up): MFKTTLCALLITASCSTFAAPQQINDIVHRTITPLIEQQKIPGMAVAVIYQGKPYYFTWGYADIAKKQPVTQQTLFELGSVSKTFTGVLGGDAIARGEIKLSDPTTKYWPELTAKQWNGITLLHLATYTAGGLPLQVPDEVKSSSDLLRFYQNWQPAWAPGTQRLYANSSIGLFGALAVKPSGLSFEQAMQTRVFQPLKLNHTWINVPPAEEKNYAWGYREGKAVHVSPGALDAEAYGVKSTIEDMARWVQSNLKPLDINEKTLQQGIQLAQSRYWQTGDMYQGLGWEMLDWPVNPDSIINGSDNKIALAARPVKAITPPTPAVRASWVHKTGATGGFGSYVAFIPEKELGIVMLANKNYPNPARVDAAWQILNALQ
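20 mM phosphate pH 7.0 + 0.01% (detergent screen) or 0.0001% Triton X-100; 5.3 nM AmpC reagent; cpd preinc 15 min RT; nitrocefin (800 uM stock) to start; A480 q20 s × 4 min; Activity was normalised to no-enzyme and no-compound control wells.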
AmpC inh no detg – inhibitors of E. coli AmpC beta-lactamase without detergent. P00811. AmpC nitrocefin hydrolysis, absorbance 480 nm, 0.0001% Triton. Potency, µM (highest dose often 57.1 µM), most hits filed as inhibitors. 330,000 compounds, 0.52% hits. AID 485341; also: nearly all actives have a fitted effect of over 20% in size
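AmpC (5.3 nM in the dispensed reagent) in 20 mM phosphate pH 7.0 with 0.01% (detergent screen) or 0.0001% Triton X-100 was preincubated with compounds for 15 min at room temperature. Nitrocefin was then added from an 800 uM solution, and hydrolysis was followed at 480 nm.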
Hits are given with their value. Only some compounds are listed: those with a hit (about 11% of all), similar ones and a draw of the others. Calls follow the shape of the dose curve; as a rule, active = well fitted curve in the direction sought with a large enough effect; inconclusive = small, poorly fitted or top-dose-only effect, or another doubt; inactive = no such curve, though single readings can be large; an effect the other way counts as inactive or inconclusive.

`Cc1ccc(C(C(=O)NC2CCCC2)N2CCc3ccccc32)cc1` (stereo not drawn) gave Pf growth 96h inconclusive, AMA1-RON2 inh inactive, HCV inh inactive, AmpC inh detg inconclusive and AmpC inh no detg inactive.
Screening C[C@@H](CN1C2=NC[C@H](C)N2C[C@H]1Cc1ccc(O)cc1)NC(=O)CCC1CCCCC1 returned Pf growth 96h inconclusive, AMA1-RON2 inh inactive, HCV inh inactive, Pf growth 48h inactive, AmpC inh detg inactive and AmpC inh no detg inactive.
COc1ccc(CCNC(=O)C(C)n2c(=O)cc(-c3ccccc3)c3c(C)nn(C)c32)cc1OC (stereo not drawn) was read as AmpC inh detg inactive.
CCOC(=O)c1c(NC(=O)CN2C(=O)NC(C)(c3ccc(Cl)cc3)C2=O)sc(C(=O)NC)c1C (stereo not drawn) was read as Pf growth 96h 4.65µM, AMA1-RON2 inh inactive, HCV inh 14.1µM, Pf growth 48h 8.28µM, AmpC inh detg inactive and AmpC inh no detg inactive.
Screening Cc1ccc(-c2cc(C(F)(F)F)nn2-c2ccc(S(N)(=O)=O)cc2)cc1 returned Pf growth 96h 5.9µM, AMA1-RON2 inh inactive, HCV inh inconclusive, Pf growth 48h 15µM, AmpC inh detg inactive and AmpC inh no detg inactive.
COc1ccc(-c2cn3c(n2)sc2cc(C(=O)NCCc4ccc(OC)cc4OC)ccc23)cc1 was read as AmpC inh detg inactive.
Screening O=C(N/N=C/c1ccccc1O)c1ccc2c(c1)OCO2 returned Pf growth 96h inactive, AMA1-RON2 inh inactive, HCV inh 5.6µM, Pf growth 48h inactive, AmpC inh detg inactive and AmpC inh no detg inactive.
Screening CCOc1cc(-c2nc3ccccn3c2NCC2CCCO2)ccc1O (stereo not drawn) returned Pf growth 96h 12µM, AMA1-RON2 inh inactive, HCV inh inactive, Pf growth 48h inactive, AmpC inh detg inconclusive and AmpC inh no detg inactive.
For CCc1cc2c(s1)N(CC(=O)OC)C(=O)CN=C2c1ccccc1OC the results were Pf growth 96h 8.3µM, AMA1-RON2 inh inactive, HCV inh inactive, Pf growth 48h inactive, AmpC inh detg inactive and AmpC inh no detg inactive.
`COc1ccc(OCCNC(=O)C(c2ccccc2)c2ccccc2)cc1` gave Pf growth 96h inactive, AMA1-RON2 inh inactive, HCV inh inconclusive, Pf growth 48h 10µM, AmpC inh detg inactive and AmpC inh no detg inactive.
`CCOC(=O)C1(CC2CC2)CCN(Cc2ccc(C(=O)OC)cc2)CC1` gave Pf growth 96h inactive, AMA1-RON2 inh inactive, HCV inh inactive, Pf growth 48h 9.28µM, AmpC inh detg inactive and AmpC inh no detg inactive.
O=C(NCc1ccco1)C1CCN(C(=O)N2CCOc3ccccc32)CC1 was read as AmpC inh detg inactive.
`CN1C(=O)[C@@H](NC(=O)c2cc3ccccc3[nH]2)N=C(c2ccccc2)c2ccccc21` gave Pf growth 96h 15µM and Pf growth 48h 15µM.
`COc1ccc(CNC(=O)c2cc3cc(S(=O)(=O)N4CCCCC4)ccc3n2C)c(OC)c1` gave AmpC inh detg inactive.
`CC(C)COc1ccc(C(=O)Nc2scc(-c3ccc(Br)cc3)c2C(=O)OC(C)C)cc1` gave AmpC inh detg inactive.
Screening CSc1ccccc1NC(=O)Nc1cccc(Cl)c1 returned AMA1-RON2 inh inactive, HCV inh inconclusive, Pf growth 48h inactive, AmpC inh detg inactive and AmpC inh no detg inactive.
Screening CCn1c(=O)c2sccc2n2c(CCC(=O)N3CCN(c4ccc(C(C)=O)cc4)CC3)nnc12 returned AmpC inh detg inactive.
Screening CN(c1ccccc1)c1nc(N)c([N+](=O)[O-])c(Nc2ccccc2)n1 returned Pf growth 96h inactive, AMA1-RON2 inh inactive, HCV inh 5.6µM, Pf growth 48h inconclusive, AmpC inh detg inactive and AmpC inh no detg inactive.
`Cc1cc(NC(=O)CCCn2c(C)c3cnn(-c4ccccc4)c(=O)c3c2C)ccc1Br` gave AmpC inh detg inactive.
For CCN(CC)CCCn1c(C)cc2c(c1=O)C(c1ccc(OC)c(OC)c1OC)C(C#N)=C(N)O2 (stereo not drawn) the results were Pf growth 96h 0.928µM, AMA1-RON2 inh inactive, HCV inh inactive, Pf growth 48h inconclusive, AmpC inh detg inactive and AmpC inh no detg inactive.
O=C(CSc1nc(O)cc(=O)n1-c1ccccc1)NCc1ccccc1 was read as Pf growth 96h inactive, AMA1-RON2 inh inactive, HCV inh inactive, Pf growth 48h inactive, AmpC inh detg inactive and AmpC inh no detg inactive.
`COc1ccc(N2C(=O)N3[C@H](c4cccc(C)c4)[C@@H]4C(=O)N(Cc5ccccc5)C(=O)[C@@H]4[C@]3(Cc3ccccc3)C2=O)cc1` gave Pf growth 96h 4.7µM, AMA1-RON2 inh inactive, HCV inh inactive, Pf growth 48h inconclusive, AmpC inh detg inactive and AmpC inh no detg inactive.
For Oc1cccc2nc3ccccc3nc12 the results were Pf growth 96h 11.7µM, AMA1-RON2 inh inactive, HCV inh inconclusive, Pf growth 48h inconclusive, AmpC inh detg inactive and AmpC inh no detg inactive.
`COc1ccc2[nH]c3c(c2c1)CCNC3C` (stereo not drawn) gave Pf growth 96h 9.28µM, AMA1-RON2 inh inactive, HCV inh inconclusive, Pf growth 48h inactive, AmpC inh detg inactive and AmpC inh no detg inactive.
For CCC(C)C(NC(=O)C(CC(C)C)NC(=O)C(CO)NC(=O)C1CCC(=O)N1)C(=O)OC (stereo not drawn) the results were Pf growth 96h inactive, AMA1-RON2 inh inactive, HCV inh inactive, Pf growth 48h inactive, AmpC inh detg inactive and AmpC inh no detg inactive.
Screening COc1ccc(NC(=O)c2cc3n(n2)C(C(F)(F)F)CC(c2ccc4c(c2)OCO4)N3)cc1OC (stereo not drawn) returned Pf growth 96h 3.29µM, AMA1-RON2 inh inactive, Pf growth 48h inactive, AmpC inh detg inactive and AmpC inh no detg inactive.
For O=C(CSc1nnc(SCc2cccc3ccccc23)s1)N/N=C/c1c[nH]c2ccccc12 the results were Pf growth 96h inactive, AMA1-RON2 inh inactive, HCV inh inconclusive, Pf growth 48h inactive, AmpC inh detg inactive and AmpC inh no detg inactive.
`COc1ccc(-n2ncc3c2ncn2nc(COc4ccc(Cl)cc4)nc32)cc1` gave AmpC inh detg inactive.
CCc1cccc(CC)c1NC(=O)CN(C)S(=O)(=O)c1ccc2c(c1)n(C)c(=O)c(=O)n2C was read as AmpC inh detg inactive.
CCCOc1ccccc1Nc1nnc(C)c(=O)[nH]1 was read as Pf growth 96h 13µM, AMA1-RON2 inh inactive, HCV inh inactive, Pf growth 48h inactive, AmpC inh detg inactive and AmpC inh no detg inactive.
For O=C(CSc1nc2c(c(=O)[nH]1)CN(Cc1ccc(F)cc1)CC2)Nc1cccc(C(F)(F)F)c1 the results were AmpC inh detg inactive.
`Cc1cc(C)cc(NC(=O)Cn2c(C)cc(C)c(C#N)c2=O)c1` gave AmpC inh detg inactive.
